These results are taken from PMC5540273 (PLoS ONE, 2017).

Where “and” joins values, the source holds several entries; their conditions need not be identical. Identical values can stand only once. Like-named read-outs stand apart in the source and are kept apart here.

The test system of experiment [1] is T1, RSK2(Kin.Dom.1-N-terminal).
T1 construct: gene RPS6KA3
The note with it: concentration: 1 μM, replicates: in singlicate, n = 1.

Experiment [2] deals with T2, RSK2(Kin.Dom.2-C-terminal).
T2 construct: gene RPS6KA3
The note with it: concentration: 1 μM, replicates: in singlicate, n = 1.

The subject of experiment [3] is T3, RSK3(Kin.Dom.1-N-terminal).
T3 construct: gene RPS6KA2
The note with it: concentration: 1 μM, replicates: in singlicate, n = 1.

The subject of experiment [4] is T4, RSK3(Kin.Dom.2-C-terminal).
T4 construct: gene RPS6KA2
The note with it: concentration: 1 μM, replicates: in singlicate, n = 1.

For experiment [5], the system named is T5, RSK4(Kin.Dom.1-N-terminal).
T5 construct: gene RPS6KA6
The note with it: concentration: 1 μM, replicates: in singlicate; n = 1.

The test system of experiment [6] is T6, RSK4(Kin.Dom.2-C-terminal).
T6 construct: gene RPS6KA6
The note with it: concentration: 1 μM, replicates: in singlicate, n = 1.

A further experiment deals with S6K1. The note with it: concentration: 1 μM, replicates: in singlicate, n = 1.
The test system of a further experiment is SBK1. The note with it: concentration: 1 μM, replicates: in singlicate, n = 1.
In the next experiment the test system is SGK2. The note with it: concentration: 1 μM, replicates: in singlicate, n = 1.
The subject of another experiment is SGK3. The note with it: concentration: 1 μM, replicates: in singlicate, n = 1.
For the next experiment, the system named is SGK. The note with it: concentration: 1 μM, replicates: in singlicate, n = 1.
The subject of another experiment is SIK2. The note with it: concentration: 1 μM, replicates: in singlicate, n = 1.
In another experiment the test system is SIK. The note with it: concentration: 1 μM, replicates: in singlicate, n = 1.
The next experiment relates to SLK. The note with it: concentration: 1 μM, replicates: in singlicate; n = 1.
Another experiment has as its system T7, SNARK.
T7 construct: gene NUAK2
The note with it: concentration: 1 μM, replicates: in singlicate, n = 1.

For the next experiment, the system named is SNRK. The note with it: concentration: 1 μM, replicates: in singlicate, n = 1.
The test system of a further experiment is SRC. The note with it: concentration: 1 μM, replicates: in singlicate; n = 1.
The test system of another experiment is SRMS. The note with it: concentration: 1 μM, replicates: in singlicate, n = 1.
The test system of another experiment is SRPK1. The note with it: concentration: 1 μM, replicates: in singlicate, n = 1.
The test system of the next experiment is SRPK2. The note with it: concentration: 1 μM, replicates: in singlicate, n = 1.
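Further: KINOMEscan kinase panel screen.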

Consider `CN(C1=C(c2ccccc2)C(=O)NC1=O)c1ccccc1` [SB-334860], for which the “%Inh” value is reported as 4% in experiment [1]; 23% in [2]; 14% in experiment [3]; 0% in experiment [4]; 0% in experiment [5]; 8% in experiment [6]. In addition, the “%Inh” value came out at 2% in the experiment with S6K1; 2% with SBK1; 0% with SGK2; 16% in the experiment with SGK3; 0% in the experiment on SGK; 5% in the experiment with SIK2. In addition, the “%Inh” value with SIK was 7%; in the experiment with SLK it was 10%; in the experiment with SNARK it was 23%; in the experiment on SNRK, 0%; in the experiment with SRC it was 5%; with SRMS, 0%. The “%Inh” value in the experiment on SRPK1 is given as 10%; in the experiment with SRPK2 it was 0%.
For the molecule `O=C(c1ccc(-c2cc(-c3c[nH]nc3-c3ccccn3)ccn2)cc1)N1CCOCC1` [GW812171], the “%Inh” value in experiment [1] stood at 31%; in experiment [2], 0%; in experiment [3], 0%; in experiment [4], 0%; in [5], 9%; in experiment [6], 24%. In addition, the “%Inh” value with S6K1 was determined as 13%; with SBK1, 0%; in the experiment with SGK2 it was 0%; with SGK3, 16%; with SGK, 2%; in the experiment on SIK2, 0%. In addition, the “%Inh” value is reported as 0% in the experiment on SIK; 0% in the experiment on SLK; 16% in the experiment with SNARK; 10% in the experiment on SNRK; 1% with SRC; 28% with SRMS. Further, the “%Inh” value in the experiment on SRPK1 and in the experiment on SRPK2 was 0% each time.
Turning to `CSc1ccc(-c2cc3ncnc(SCC(=O)O)c3s2)cc1`, the “%Inh” value in experiment [1] is 0%; in [2], 0%; in experiment [3], 0%; in [4], 20%; in experiment [5], 0%; in experiment [6], 19%. Also, the “%Inh” value in the experiment with S6K1 was determined as 0%; in the experiment with SBK1, 0%; in the experiment with SGK2 it was 0%; in the experiment on SGK3, 6%; in the experiment on SGK, 0%; with SIK2, 0%. For the same molecule, the “%Inh” value is 25% in the experiment with SIK; 0% in the experiment on SLK; 0% with SNARK; 0% with SNRK; 0% in the experiment on SRC; 0% with SRMS. For the same molecule, the figures for the “%Inh” value with SRPK1 and in the experiment on SRPK2 were 0% and 100%, respectively.
For `NCC(NC(=O)c1cc(-c2cn[nH]c2)c(-c2ccnc3[nH]ccc23)s1)c1ccccc1.O=C(O)C(F)(F)F.O=C(O)C(F)(F)F` (stereo not drawn) [GSK1325775], the “%Inh” value in [1] came out at 35%; in [2], 6%; in experiment [3], 7%; in [4] it was 0%; in experiment [5], 21%; in experiment [6], 8%. Further, the “%Inh” value in the experiment with S6K1 is reported as 53%; in the experiment with SBK1, 84%; with SGK2 it was 79%; in the experiment with SGK3, 81%; with SGK it was 74%; with SIK2, 0%. The “%Inh” value in the experiment with SIK amounted to 0%; with SLK it was 0%; with SNARK, 92.2%; in the experiment with SNRK, 0%; in the experiment on SRC, 0%; in the experiment on SRMS, 0%. Further, the “%Inh” value in the experiment with SRPK1 turned out to be 81%; in the experiment on SRPK2 it was 22%.
Consider `CC(C)Oc1ccc2c(-c3ccnc(Nc4ccc(N5CCN(C)CC5)cc4)n3)cnn2n1` [GW696155], for which the “%Inh” value is 44% in experiment [1]; 28% in experiment [2]; 7% in experiment [3]; 77% in experiment [4]; 0% in experiment [5]; 95.1% in [6]. For the same molecule, the “%Inh” value was 44% with S6K1; 88% in the experiment with SBK1; 52% in the experiment on SGK2; 58% in the experiment with SGK3; 88% with SGK; 83% with SIK2. Also, the “%Inh” value in the experiment with SIK is given as 79%; in the experiment on SLK, 10%; in the experiment on SNARK, 99.6%; in the experiment with SNRK, 23%; with SRC it was 66%; in the experiment on SRMS, 0%. Further, the results for the “%Inh” value with SRPK1 and in the experiment on SRPK2 were 85% and 54%, respectively.
For `O=C(NCCNc1ccnc(Nc2ccc(F)cc2)n1)Nc1ccccc1F` [GSK1379880], the “%Inh” value in experiment [1] stood at 0%; in experiment [2], 0%; in experiment [3], 0%; in [4] it was 0%; in [5], 0%; in [6] it was 2%. The “%Inh” value is 9% with S6K1; 41% in the experiment on SBK1; 0% with SGK2; 0% in the experiment with SGK3; 0% in the experiment with SGK; 0% in the experiment with SIK2. Also, the “%Inh” value is given as 0% in the experiment with SIK; 11% in the experiment with SLK; 0% in the experiment with SNARK; 0% with SNRK; 6% in the experiment with SRC; 0% in the experiment on SRMS. Further, the “%Inh” value in the experiment with SRPK1 amounted to 5%; with SRPK2, 0%.
Regarding `Cc1c2ccc(N(C)c3ccnc(Nc4cccc(S(N)(=O)=O)c4)n3)cc2nn1Cc1ccccc1.Cl.Cl` [GW787226], the “%Inh” value in [1] is recorded as 18%; in experiment [2] it was 0%; in [3], 0%; in [4], 0%; in experiment [5], 6%; in experiment [6], 0%. Also, the “%Inh” value in the experiment with S6K1 amounted to 65%; in the experiment with SBK1, 0%; in the experiment on SGK2 it was 0%; in the experiment on SGK3, 0%; with SGK, 0%; in the experiment with SIK2 it was 42%. In addition, the “%Inh” value stood at 72% with SIK; 66% in the experiment with SLK; 0% with SNARK; 0% with SNRK; 94.7% in the experiment on SRC; 67% with SRMS. In addition, the “%Inh” value is on record as 7% in the experiment on SRPK1 and 0% in the experiment with SRPK2.
On to `O=c1cc(N2CCOCC2)nc2n(Cc3cccc4ccccc34)ccn12` [GSK2333389], for which the “%Inh” value stood at 0% in experiment [1]; 0% in experiment [2]; 2% in experiment [3]; 0% in experiment [4]; 0% in experiment [5]; 8% in experiment [6]. Besides, the “%Inh” value in the experiment with S6K1 came out at 0%; in the experiment with SBK1 it was 14%; in the experiment on SGK2, 0%; in the experiment with SGK3, 0%; in the experiment with SGK, 0%; in the experiment with SIK2, 0%. In addition, the “%Inh” value in the experiment on SIK, in the experiment on SLK, in the experiment on SNARK, with SNRK, with SRC and with SRMS was 0% throughout. The “%Inh” value in the experiment with SRPK1 came out at 29%; in the experiment with SRPK2, 0%.
As for `CC(C)(CN)c1nc(-c2ccc(Cl)c(O)c2)c(-c2ccncc2)[nH]1.O=C(O)C(F)(F)F` [SB-477794], the “%Inh” value in [1] (1 µM) is 0% and 11%; in experiment [2] (1 µM), 36% and 27%; in experiment [3] (1 µM), 6% and 2%; in [4] (1 µM), 0% and 2%; in experiment [5], 0%; in experiment [6] (1 µM) it was 90.6% and 89%. Moreover, the “%Inh” value with S6K1 (1 µM) was 43% and 37%; in the experiment with SBK1 (1 µM), 5% and 6%; in the experiment on SGK2 (1 µM), 2% and 0%; in the experiment on SGK3 (1 µM) it was 0% and 7%; in the experiment on SGK (1 µM), 23% and 3%; in the experiment on SIK2 (1 µM), 78% and 71%. The “%Inh” value in the experiment on SIK (1 µM) is 21% and 33%; in the experiment with SLK, 99.3%; with SNARK (1 µM) it was 0% and 7%; in the experiment with SNRK (1 µM), 11% and 0%; in the experiment with SRC, 99.9%; in the experiment with SRMS (1 µM) it was 0% and 15%. The “%Inh” value in the experiment on SRPK1 (1 µM) is 17% and 42%; in the experiment on SRPK2 (1 µM) it was 26% and 74%.
